Test [1] concerns the target D(1A) dopamine receptor (Homo sapiens) (UniProt P21728). As to the kind of experiment: NVS_GPCR_hDRD1: NovaScreen (NVS) G Protein-Coupled Receptor Assay for human Dopamine Receptor D1 (DRD1) (AID 2283269). The essentials: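 Radioligand displacement binding on membranes/protein extracted from HEK293 expressing human D1, cell-free; read 1 h after dosing by filter-based scintillation counting. Primary screen in duplicate at 25 uM, actives followed up in concentration series; signal loss versus DMSO baseline.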

Test [2] concerns the target human Neurokinin, NK2 Receptor, TACR2 (gene 6865) (UniProt P21452). Nature of the test: NVS_GPCR_hNK2: NovaScreen (NVS) G Protein-Coupled Receptor Assay for human Neurokinin, NK2 Receptor (AID 2283278).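 Also: actives reduce bound radioligand signal relative to DMSO baseline.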 The essentials: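 Radioligand binding on membranes from CHO cells expressing receptor, filter-based scintillation read 4 h after dosing. Initial duplicate screen at 25 uM, actives in concentration series; loss of signal versus DMSO.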

For test [3], the target named is human Opioid Receptor Mu (Opiate Mu), OPRM1 (gene 4988) (UniProt P35372). As to the kind of experiment: NVS_GPCR_hOpiate_mu: NovaScreen (NVS) G Protein-Coupled Receptor Assay for human Opioid Receptor Mu (Opiate Mu) (AID 2283290).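 Also: hits lower bound tracer signal versus DMSO meaning displacement of the ligand.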 The essentials: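 Radioligand displacement binding on membranes from CHO cells expressing the receptor, 2.5 h after dosing, filter-based scintillation counting; loss of signal vs DMSO baseline. Screened in duplicate at 25 uM, actives then run in concentration series.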

For test [4], the target named is human Dopamine Transporter (DAT), SLC6A3 (gene 6531) (UniProt Q01959). Nature of the test: NVS_TR_hDAT: NovaScreen (NVS) Transporter Assay for human Dopamine Transporter (DAT) (AID 2283374).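 Also: activity means loss of bound radioligand signal relative to DMSO.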 The essentials: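 Duplicate single-point screening at 25 uM preceded concentration-series follow-up of actives. Binding was measured by competitive displacement of a radioligand from DAT protein, filter-counted by scintillation 1 h after dosing. Decrease relative to DMSO taken as activity.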

Test [5] in a line: TAMU_PeakParms_SingleDonor1434_Chronotropy: Texas A&M University (TAMU) 1.5-hr Human Induced Pluripotent Stem Cell (iPSC)-derived Cardiomyocytes Calcium (Ca+2) Flux Assay for Cardiotoxicity: Chronotropy (changes in peak frequency) (AID 2284217; active = hit-call score of the fitted dose curve at least 0.9, where 1 is the maximum; inactive = score below 0.9). As to conditions: actives raise or lower the signal. The essentials:
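iPSC-derived cardiomyocytes (single donor 1434) dosed at 0.2, 1, 10 and 100 uM in 0.5% DMSO for 1.5 h at 37C; Ca2+ dye fluorescence gave average beat frequency. Zero-beat points removed; bidirectional fit versus DMSO, POD as EC05.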

The nature of test [6]: TAMU_HCS_1.5hr_SingleDonor1434_Cytotoxicity: Cytotoxicity Assessment using High-content Screening (HCS) Fluorescent Imaging for the Texas A&M University (TAMU) 1.5-hr Human Induced Pluripotent Stem Cell (iPSC)-derived Cardiotoxicity Assay (AID 2284234). The essentials: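 Nuclear counts from Hoechst 33342 imaging define cytotoxicity here, with EC10 (10% cell-count loss relative to DMSO) as point of departure. iPSC cardiomyocytes received 0.2-100 uM test chemical in 0.5% DMSO for 1.5 h at 37 C.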

The target in test [7] is Nuclear receptor subfamily 1 group I member 2 (Homo sapiens) (UniProt O75469). Nature of the test: NVS_NR_hPXR: NovaScreen (NVS) Nuclear Receptor Binding Assay for human Pregnane X Receptor (PXR) (AID 2283365).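 Also: a drop in FRET signal versus DMSO baseline means the compound binds.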 The essentials:
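Human PXR protein, cell-free; compound added, incubated 2 h, TR-FRET read. Signal decrease vs DMSO = binding. Screened 25 uM duplicate, actives re-run as dilution series.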

In another test the test system is DIO1 (gene 1733). As to the kind of experiment: CCTE_GLTED_hDIO1: CCTE's human Deiodinase 1 (DIO1) Inhibition Assay, Great Lakes Toxicology and Ecology Division (GLTED) Lab (AID 2283987).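 Also: isolated human DIO1 enzyme in a cell-free setup rather than cells; enzyme activity read as free iodide liberated from substrate via Sandell-Kolthoff colorimetry.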 The essentials:
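Inhibition of human deiodinase 1 is scored as reduced iodide liberation after a 3 h enzyme–chemical incubation, detected colorimetrically by the Sandell-Kolthoff reaction against DMSO controls.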

The next test relates to DIO2 (gene 1734). As to the kind of experiment: CCTE_GLTED_hDIO2: CCTE's human Deiodinase 2 (DIO2) Inhibition Assay, Great Lakes Toxicology and Ecology Division (GLTED) Lab (AID 2284050). The essentials:
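Triplicate cell-free incubations (3 h) of human DIO2 with chemical preceded colorimetric Sandell-Kolthoff quantitation of liberated iodide; DMSO served as negative control for curve fitting.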

The next test relates to DIO3 (gene 1735). Nature of the test: CCTE_GLTED_hDIO3: CCTE's human Deiodinase 3 (DIO3) Inhibition Assay, Great Lakes Toxicology and Ecology Division (GLTED) Lab (AID 2284055).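 Also: potency is for inhibition seen as loss of released iodide signal.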 The essentials: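 Steps: incubate adenovirus-produced hDIO3 with chemical for 3 hours; detect freed iodide via cerium-arsenic Sandell-Kolthoff colorimetry; compare with DMSO baseline.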
In test [8] the target is chimpanzee Androgen Receptor (AR), AR (gene 747460) (UniProt O97775). Nature of the test: NVS_NR_cAR: NovaScreen (NVS) Nuclear Receptor Binding Assay for chimpanzee Androgen Receptor (AR) (AID 2283346).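 Also: radioligand displacement from AR measured by scintillation counting in a cell-free assay; a loss of bound radioligand signal versus DMSO counts as binding.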 The essentials: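 Cell-free competition binding with insect-cell (Sf9/Sf21) extracted chimpanzee AR; scintillation signal from lysate at 72 h. Screened in duplicate at 25 uM, then concentration-response for actives; fitting relative to DMSO.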

Test [9] can be described thus: CEETOX_H295R_OHPREG: CeeTox H295R High-throughput Steroidogenesis Assay for OH-Pregnenolone (OHPREG) (AID 2283434; active = hit-call score of the fitted dose curve at least 0.9, where 1 is the maximum; inactive = score below 0.9). The following applies: actives raise or lower the signal. The essentials: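 Secreted 17alpha-hydroxypregnenolone measured by HPLC-MS/MS after liquid-liquid extraction. Human adrenal H295R cells received 48 h forskolin (10 uM) stimulation before 48 h chemical exposure at 0.1% final DMSO; MTT viability in same wells; bidirectional fit against DMSO.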

Test [10] can be described thus: CEETOX_H295R_OHPROG: CeeTox H295R High-throughput Steroidogenesis Assay for OH-Progesterone (OHPROG) (AID 2283435; active = hit-call score of the fitted dose curve at least 0.9, where 1 is the maximum; inactive = score below 0.9). As to conditions: actives raise or lower the signal. The essentials: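 Human adrenocortical H295R cells, passage 10 or lower, were treated with chemical for 48 h after forskolin priming, and hormone output in the medium was quantified by LC-MS/MS.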

The nature of test [11]: CEETOX_H295R_MTT_cell_viability: Viability Assessment in the CeeTox HT-H295R MTT Assay (AID 2283718; active = hit-call score of the fitted dose curve at least 0.9, where 1 is the maximum; inactive = score below 0.9). The essentials: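 MTT reduction (0.5 mg/ml, 4 h at 37 C; absorbance at 570 and 650 nm) gave viability as background-corrected percent change versus controls. H295R cells had 48 h forskolin (10 uM) prestimulation, then 48 h chemical exposure at 0.1% DMSO.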
For test [12], the system named is zebrafish Androgen Receptor (AR), gene 100005148. Nature of the test: ATG_zfAR_XSP1: Attagene TRANS-FACTORIAL Multi-Species (XSP1) HepG2 Assay for zebrafish Androgen Receptor (AR) (AID 2283771). The essentials: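 Gain-of-signal versus DMSO was measured as reporter transcripts quantified by RT-PCR, fluorescent labelling and capillary electrophoresis after 24 h chemical exposure. The cells were HepG2 expressing a chimeric zebrafish AR-GAL4, co-stimulated with 3 nM 6-alpha-fluorotestosterone.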

Test [13] concerns zebrafish Estrogen Receptor (ESR2B), gene 317733. As to the kind of experiment: ATG_zfER2b_XSP1: Attagene TRANS-FACTORIAL Multi-Species (XSP1) HepG2 Assay for zebrafish Estrogen Receptor (ESR2B) (AID 2283773). The essentials:
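Medium contained 3 nM 6-alpha-fluorotestosterone. Reporter mRNA induction by exogenous zebrafish ER2b-Gal4 chimera was read 24 h post-dose in transiently transfected HepG2 cells, using RT-PCR, fluorescent labelling, HpaI digestion and capillary electrophoresis.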

Test [14] deals with chicken Estrogen Receptor (ESR1), ESR1 (gene 396099) (UniProt P06212). Nature of the test: ATG_chERa_XSP1: Attagene TRANS-FACTORIAL Multi-Species (XSP1) HepG2 Assay for chicken Estrogen Receptor (ESR1) (AID 2283779). The essentials:
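Trans-activation of an exogenous chicken ERα–Gal4 chimera read as reporter transcript (RT-PCR, fluorescent labeling, capillary electrophoresis) after 24 h compound exposure of transfected HepG2; medium held 3 nM 6-alpha-fluorotestosterone. Positive-direction fit against DMSO.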

Test [15] has as its system turtle Estrogen Receptor (ESR1), gene 101933533. As to the kind of experiment: ATG_trERa_XSP1: Attagene TRANS-FACTORIAL Multi-Species (XSP1) HepG2 Assay for turtle Estrogen Receptor (ESR1) (AID 2283781). The essentials:
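Transactivation measured 24 h post-dose as reporter mRNA (RT-PCR, fluorescent capillary electrophoresis) from an NR-Gal4 turtle ER construct in HepG2. Medium included 3 nM 6-alpha-fluorotestosterone; increase over DMSO fitted.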

Test [16] is described as follows: ATG_M_06_XSP1: Attagene TRANS-FACTORIAL Multi-Species (XSP1) HepG2 Assay for M06 Transcription Factor (Internal Marker) (AID 2283790). The essentials:
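This background-control readout tracks M06 reporter mRNA, measured by RT-PCR and capillary electrophoresis. HepG2 cells transiently carrying the GAL4-UAS reporter panel were dosed for 24 h with 3 nM 6-alpha-fluorotestosterone added for partial AR stimulation; increases were scored relative to DMSO.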

Test [17] is described as follows: ATG_M_61_XSP1: Attagene TRANS-FACTORIAL Multi-Species (XSP1) HepG2 Assay for M61 Transcription Factor (Internal Marker) (AID 2283797). The essentials:
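Background-control readout: reporter transcripts measured by RT-PCR and capillary electrophoresis 24 h after dosing transiently transfected HepG2 multi-reporter cells, with 3 nM 6-alpha-fluorotestosterone present. Fitted in the positive direction relative to DMSO.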

Records with an inconclusive call do not appear. Active and inactive are the calls of the source. The calls were made as follows, unless noted: active = hit-call score of the fitted dose curve at least 0.9, where 1 is the maximum; inconclusive = response in the unintended direction; inactive = score below 0.9.

Chain of Nuclear receptor subfamily 1 group I member 2 (Homo sapiens) (O75469 whole entry, looked up): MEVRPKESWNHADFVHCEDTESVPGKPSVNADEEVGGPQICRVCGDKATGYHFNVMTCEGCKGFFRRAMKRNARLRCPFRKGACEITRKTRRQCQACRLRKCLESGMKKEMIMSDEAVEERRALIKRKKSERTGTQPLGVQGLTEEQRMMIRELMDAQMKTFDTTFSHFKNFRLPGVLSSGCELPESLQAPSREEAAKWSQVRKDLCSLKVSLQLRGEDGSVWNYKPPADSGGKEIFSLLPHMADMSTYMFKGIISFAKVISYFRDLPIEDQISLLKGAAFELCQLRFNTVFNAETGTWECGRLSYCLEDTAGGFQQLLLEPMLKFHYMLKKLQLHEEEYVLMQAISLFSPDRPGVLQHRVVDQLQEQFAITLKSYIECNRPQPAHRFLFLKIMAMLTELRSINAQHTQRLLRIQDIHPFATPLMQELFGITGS
Chain of human Opioid Receptor Mu (Opiate Mu), OPRM1 (gene 4988) (P35372 whole entry, looked up): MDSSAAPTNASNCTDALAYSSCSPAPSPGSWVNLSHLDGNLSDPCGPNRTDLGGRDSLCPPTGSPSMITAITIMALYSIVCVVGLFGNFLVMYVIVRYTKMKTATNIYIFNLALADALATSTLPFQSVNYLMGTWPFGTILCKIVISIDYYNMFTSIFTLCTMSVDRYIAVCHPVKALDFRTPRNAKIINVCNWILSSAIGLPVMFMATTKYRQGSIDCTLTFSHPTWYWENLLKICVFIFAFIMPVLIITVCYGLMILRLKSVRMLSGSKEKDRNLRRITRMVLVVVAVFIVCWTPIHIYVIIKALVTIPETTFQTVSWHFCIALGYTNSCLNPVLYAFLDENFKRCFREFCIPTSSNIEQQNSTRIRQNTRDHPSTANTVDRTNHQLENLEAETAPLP
Chain of human Dopamine Transporter (DAT), SLC6A3 (gene 6531) (Q01959 whole entry, looked up): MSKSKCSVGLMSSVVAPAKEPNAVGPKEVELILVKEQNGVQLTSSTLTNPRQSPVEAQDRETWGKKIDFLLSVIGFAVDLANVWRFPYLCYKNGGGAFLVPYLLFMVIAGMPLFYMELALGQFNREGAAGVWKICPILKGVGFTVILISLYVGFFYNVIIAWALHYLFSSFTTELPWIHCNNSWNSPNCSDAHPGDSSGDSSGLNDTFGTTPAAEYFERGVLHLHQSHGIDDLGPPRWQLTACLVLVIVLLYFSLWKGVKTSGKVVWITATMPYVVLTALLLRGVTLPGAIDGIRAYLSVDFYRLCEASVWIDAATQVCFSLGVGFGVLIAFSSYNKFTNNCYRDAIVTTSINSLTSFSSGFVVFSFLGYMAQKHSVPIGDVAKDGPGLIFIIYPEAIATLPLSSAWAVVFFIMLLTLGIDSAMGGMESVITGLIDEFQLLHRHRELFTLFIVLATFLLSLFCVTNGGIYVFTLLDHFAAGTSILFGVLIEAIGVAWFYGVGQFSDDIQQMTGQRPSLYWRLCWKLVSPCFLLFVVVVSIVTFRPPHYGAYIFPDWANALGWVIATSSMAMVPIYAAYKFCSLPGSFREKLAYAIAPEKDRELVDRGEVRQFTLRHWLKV
Chain of human Neurokinin, NK2 Receptor, TACR2 (gene 6865) (P21452 whole entry, looked up): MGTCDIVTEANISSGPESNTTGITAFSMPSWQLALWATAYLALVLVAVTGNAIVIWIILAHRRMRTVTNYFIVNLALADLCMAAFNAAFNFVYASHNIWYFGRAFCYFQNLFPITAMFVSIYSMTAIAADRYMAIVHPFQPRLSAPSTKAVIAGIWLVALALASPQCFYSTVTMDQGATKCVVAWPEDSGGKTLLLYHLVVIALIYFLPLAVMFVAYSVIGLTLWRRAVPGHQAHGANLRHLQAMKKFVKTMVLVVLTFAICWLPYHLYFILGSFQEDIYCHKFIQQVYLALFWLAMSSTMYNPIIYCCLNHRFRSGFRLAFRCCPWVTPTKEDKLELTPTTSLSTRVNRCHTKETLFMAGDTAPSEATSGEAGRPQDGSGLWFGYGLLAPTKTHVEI
Chain of D(1A) dopamine receptor (Homo sapiens) (P21728 whole entry, looked up): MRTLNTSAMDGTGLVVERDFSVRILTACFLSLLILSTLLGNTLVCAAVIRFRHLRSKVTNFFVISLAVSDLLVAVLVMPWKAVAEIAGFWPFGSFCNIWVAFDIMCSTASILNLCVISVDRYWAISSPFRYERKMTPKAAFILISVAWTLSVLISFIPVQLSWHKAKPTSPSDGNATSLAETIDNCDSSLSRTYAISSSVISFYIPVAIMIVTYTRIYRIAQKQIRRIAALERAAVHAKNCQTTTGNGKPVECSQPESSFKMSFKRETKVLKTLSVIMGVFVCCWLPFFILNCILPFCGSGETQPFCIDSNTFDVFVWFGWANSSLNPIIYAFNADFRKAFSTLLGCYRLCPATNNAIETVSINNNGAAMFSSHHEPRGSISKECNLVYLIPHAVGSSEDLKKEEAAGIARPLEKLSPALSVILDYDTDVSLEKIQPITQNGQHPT
Chain of chicken Estrogen Receptor (ESR1), ESR1 (gene 396099) (P06212 whole entry, looked up, the tested form may be a part): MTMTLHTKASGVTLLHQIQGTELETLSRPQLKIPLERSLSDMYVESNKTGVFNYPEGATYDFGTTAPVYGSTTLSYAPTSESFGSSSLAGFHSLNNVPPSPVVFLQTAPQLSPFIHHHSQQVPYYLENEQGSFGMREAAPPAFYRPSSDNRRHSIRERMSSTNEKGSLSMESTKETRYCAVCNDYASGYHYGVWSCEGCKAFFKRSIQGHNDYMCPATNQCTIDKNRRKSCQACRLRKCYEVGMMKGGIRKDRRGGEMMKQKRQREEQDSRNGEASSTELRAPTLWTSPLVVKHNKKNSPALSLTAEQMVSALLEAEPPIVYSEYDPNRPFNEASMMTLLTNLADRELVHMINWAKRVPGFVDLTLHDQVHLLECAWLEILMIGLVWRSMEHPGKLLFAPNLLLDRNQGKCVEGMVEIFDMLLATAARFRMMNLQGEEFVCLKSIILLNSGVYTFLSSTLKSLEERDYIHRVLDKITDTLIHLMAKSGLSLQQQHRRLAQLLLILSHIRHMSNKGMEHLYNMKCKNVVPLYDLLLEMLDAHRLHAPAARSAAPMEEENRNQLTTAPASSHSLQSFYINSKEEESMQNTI
Chain of chimpanzee Androgen Receptor (AR), AR (gene 747460) (O97775 whole entry, looked up): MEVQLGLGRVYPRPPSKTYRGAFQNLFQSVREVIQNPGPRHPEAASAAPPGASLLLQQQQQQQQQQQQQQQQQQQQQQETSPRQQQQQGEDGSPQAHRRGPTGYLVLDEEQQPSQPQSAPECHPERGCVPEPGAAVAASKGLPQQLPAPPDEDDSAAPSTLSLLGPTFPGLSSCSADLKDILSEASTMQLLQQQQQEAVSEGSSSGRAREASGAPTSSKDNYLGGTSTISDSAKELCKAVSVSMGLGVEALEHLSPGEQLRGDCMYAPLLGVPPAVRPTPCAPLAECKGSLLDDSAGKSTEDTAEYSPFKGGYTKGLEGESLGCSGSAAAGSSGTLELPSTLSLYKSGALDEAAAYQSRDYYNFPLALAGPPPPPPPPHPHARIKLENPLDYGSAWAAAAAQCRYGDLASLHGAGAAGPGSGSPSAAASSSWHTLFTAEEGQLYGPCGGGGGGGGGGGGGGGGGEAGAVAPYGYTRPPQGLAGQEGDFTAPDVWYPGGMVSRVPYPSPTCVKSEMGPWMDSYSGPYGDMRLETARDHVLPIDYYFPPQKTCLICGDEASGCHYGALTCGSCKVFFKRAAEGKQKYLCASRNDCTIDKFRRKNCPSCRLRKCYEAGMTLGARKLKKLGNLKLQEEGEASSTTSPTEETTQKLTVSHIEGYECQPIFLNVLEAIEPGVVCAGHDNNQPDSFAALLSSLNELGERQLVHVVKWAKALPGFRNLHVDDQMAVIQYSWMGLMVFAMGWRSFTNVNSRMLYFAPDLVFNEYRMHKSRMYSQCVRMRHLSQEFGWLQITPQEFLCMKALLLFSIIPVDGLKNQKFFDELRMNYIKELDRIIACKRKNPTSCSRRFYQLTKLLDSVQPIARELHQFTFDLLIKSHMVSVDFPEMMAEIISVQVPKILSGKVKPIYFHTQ

As for `O=C1C=CC(=O)C=C1`, the concentration at half-maximal activity (AC50) in [1] was 12.8 µM (active); in test [2] it was 0.927 µM (active); in test [3], 9.86 µM (active); in test [4] it was 13.9 µM (active); in test [5], 50 µM (active). The result in test [6] was inactive.

Take `CCCCCCCCCCCCCCCC[N+](C)(C)C`: the AC50 is 0.899 µM (active) in [7], 13.5 µM (active) in the test with DIO1 (gene 1733), 19.8 µM (active) in the test on DIO2 (gene 1734) and 1.56 µM (active) with DIO3 (gene 1735).

On to `CC(=O)c1cc2c(cc1C)C(C)(C)C(C)CC2(C)C` (stereo not given), for which the compound was classed as inactive in test [8], in test [9], in test [10], in test [11], in [15] and in [16]. For the same compound, the result in test [17] was inactive. Further, the AC50 is 64.4 µM (active) in [12], 25.5 µM (active) in test [13] and 59.7 µM (active) in test [14].

For orientation: AC50 means the concentration at which the activity in the assay is half-maximal.

Source of the values: PubChem BioAssay (EPA / NIEHS).
